# Source: ChEMBL document CHEMBL3988442, “University of Dundee, Small-Polar-MMV Screening Library” (2021)
# The whole screen tested about 48,000 compounds, of which about 13,000 (27%) showed an effect of 50% or more. The list shows a part of the results.
# Test system: Wolbachia pipientis
# Assay: Anti-Wolbachia Cell-Based Screen
# Assay type: functional
# Parameters: scale not given: in the data most compounds retested in dose-response had high values
# Details: 5 µM
row,SMILES,Percent Effect
1,COC1CC2(CCN(Cc3nccn3C)CC2)C1.O=C(O)C(F)(F)F,5.077%
2,CO[C@H]1C[C@@H]2CN(C(=O)c3n[nH]c4c3CCCC4)C[C@@H]2C1,95.28%
3,CCOCCCC(=O)NCc1ccnc(N2CCN(C)CC2)c1,8.829%
4,F[C@@H]1CN(CC2CCCCC2)C[C@@H]1OCc1nc2ccccc2o1,-16.46%
5,Cc1ccc2nc(C3CCN(CC(C)C)CC3)nc(O)c2c1,129.6%
6,CC(C)c1nc(C2CCCN(c3nccc(N4CCCC4)n3)C2)no1 (stereo unspecified),-3.198%
7,COc1cc(N2CCC3(CC2)C(c2ccncc2)CC(=O)N3C)ncn1 (stereo unspecified),16.73%
8,CCn1nc(C)c(CNC(=O)NCC(C)(O)c2ccc(C)o2)c1C (stereo unspecified),57.07%
9,CN1CCN(C2CCN(CCOc3ccc(Cl)cc3)CC2)C1=O,110.5%
10,CS(=O)(=O)c1ccccc1C(=O)NCCCN1CCc2ccccc2C1,5.39%
11,CC1=Nc2c(c(=O)[nH]n2C2CCCC2)C(c2cccnc2)S1 (stereo unspecified),106.9%
12,CCOc1cccc2c1OCC(C(=O)NS(=O)(=O)c1ccc(Cl)s1)=C2,108.5%
13,COCC1CN(C(=O)CC2Cc3ccccc3C2)Cc2c1cnn2C (stereo unspecified),-1.669%
14,CNC(=O)CN1C(=O)CCC12CCCN(CCc1ccccc1)C2 (stereo unspecified),-21.16%
15,O=C(C1CCC1)N1CCCC1c1nnc2n1CCCCC2 (stereo unspecified),-4.579%
16,O=C(O)C(F)(F)F.O=C(c1cnccn1)N1CCCC2(COCCN(CC3CC3)C2)C1 (stereo unspecified),-6.241%
17,CN(C)C(=O)N1CCN(CCCOc2ccccc2)[C@H]2CS(=O)(=O)C[C@H]21,-34.84%
18,CCNC(=O)C1(Cc2cc(-c3ccccc3)no2)CCCN(C(C)=O)C1 (stereo unspecified),105.3%
19,Cn1ccnc1CN1CCCN(C(=O)c2ccc(O)nc2)CC1,99.8%
20,O=C(NCC1CCCN1Cc1ccccc1)NCC1(O)CCC1 (stereo unspecified),10.62%
21,O=S1(=O)c2cccnc2OC(COc2ccccc2)CN1CC1CC1 (stereo unspecified),113.6%
22,CC(C)c1nccn1C1CCCN(C(=O)c2ccc3[nH]cnc3c2)C1 (stereo unspecified),-5.197%

row,SMILES,Percent Effect
1,COc1cccc(-c2cnc3n2CCC32CCN(S(C)(=O)=O)CC2)c1,-9.63%
2,CC(C)c1noc(CS(=O)(=O)CC(=O)NCc2ccccc2)n1,-6.671%
3,Cc1cnn(C2CCCN(C(=O)c3ccnc(N(C)C)c3)C2)c1 (stereo unspecified),7.39%
4,Cn1ccc(C(=O)N2CCN(c3cc(C#N)ccn3)CC2)cc1=O,6.84%
5,O=C(O)C(F)(F)F.O=C(c1ccc2ccc(N3CCN(CC4CC4)CC3)n2c1)N1CCCO1,-6.167%
6,CN(Cc1cccnc1)Cc1cncc2c1CCN(Cc1ccoc1)C2.Cl.Cl.Cl,98.31%
7,O=S(=O)(Nc1ccc2c(c1)OCCO2)N1CCCCC1,85.12%
8,c1ccc(CN2CCC(Cc3noc(C4CC4)n3)CC2)cc1,27.3%
9,N#Cc1ccc(NC(=O)N2CCCCC2CN2CCCC2=O)cc1 (stereo unspecified),-0.03317%
10,CC(=O)c1cc(CC(=O)N2CCCC2c2nc(C(C)C)no2)cs1 (stereo unspecified),-13.65%
11,Cc1cc(C)n2nc(C(=O)N3CCCC4(CCOC4)C3)cc2n1 (stereo unspecified),-5.928%
12,COc1cccc(-c2cccc(CN3C[C@@H]4CC[C@H](C3)N(C)C4=O)c2)c1,5.514%
13,Cc1cnn(CC2CCCN2CC(=O)N(C)Cc2ccc(C)o2)c1 (stereo unspecified),15.94%
14,Cc1nn2c(N3CCC(C#N)CC3)cc(-c3ccccc3)nc2c1C,-8.665%
15,CCN1C(=O)[C@H]2CN(CC(C)C)C[C@H]2C12CCN(S(C)(=O)=O)CC2.O=C(O)C(F)(F)F,7.177%
16,O=C(c1ccc2c(c1)OCO2)N1CCCC(n2cccn2)C1 (stereo unspecified),4.266%
17,COC(=O)C(c1cc(F)ccc1F)N(C)C(=O)c1cnc(C)cn1 (stereo unspecified),103%
18,N#Cc1ccc(CN2CCOCC2)cc1,91.68%
19,Cc1cc(C2CCC2)nc(N2CC(n3cccn3)C2)n1,18.14%
20,COCC(=O)N1CCC2(CC1)CCn1c(-c3cccc(OC)c3)cnc12,-17.52%
21,COCC1CN(C(=O)CNC(C)=O)Cc2ncnn2C1 (stereo unspecified),6.87%
22,c1ccc(Cc2noc(CN3CCCC(Cn4cncn4)C3)n2)cc1 (stereo unspecified),97.1%

row,SMILES,Percent Effect
1,Cc1nc(C2CCCN(C(=O)c3cccc(S(C)(=O)=O)c3)C2)no1 (stereo unspecified),8.734%
2,CCNC(=O)C1CCCN(c2ccc3ccc(F)cc3n2)C1 (stereo unspecified),95.98%
3,CC(=O)c1ccc(N2CCCC(CO)(CCOc3ccccc3)C2)nc1 (stereo unspecified),5.356%
4,N#CCSCCCN1CCN(C(=O)c2ccc(Cl)cc2)CC1,23.02%
5,Cl.Cl.O=C(NCc1cncc2c1CCN(Cc1ccoc1)C2)C1CC1,-1.129%
6,O=c1c2ccccc2ncn1Cc1cc(C2CC2)[nH]n1,98.49%
7,CCC1=N[C@@]2(CC[C@@H]3CN(S(=O)(=O)CC(C)C)C[C@@H]32)C(=O)N1CC,2.129%
8,CSCCC(NC(=O)c1ccc2ccccc2n1)C(=O)N(C)C (stereo unspecified),-7.928%
9,O=C1Nc2ccccc2CN(C/C=C/c2ccccc2)C12CCNC2 (stereo unspecified),116.1%
10,COc1cc(CNCc2c(C(C)C)nn(C)c2N(C)C)ccn1,-8.861%
11,Cc1[nH]c2ccc(Cl)cc2c1CCNc1ncnc2c1CCNC2,12.31%
12,O=C(NC1CCCN(c2ccc(OC(F)F)cc2)C1)c1cc[nH]n1 (stereo unspecified),14.46%
13,CO[C@@H]1CCN(Cc2ccoc2)[C@H]1Cc1ccccc1.O=C(O)C(F)(F)F,118.7%
14,Cc1cc(-c2cnc(NC3CC3)nc2-c2ccoc2C)on1,65.28%
15,Cc1ccc(C(C)NC(=O)CNCCn2cccn2)cc1C (stereo unspecified),67.97%
16,COCC(C)(C)NC(=O)CC(c1ccccc1)C(F)(F)F (stereo unspecified),0.4415%
17,CC(=O)N1C[C@@H]2CC[C@H](C1)N(C(=O)CCc1n[nH]c3c1CCCC3)C2,-10.18%
18,O=C(N[C@]12CC1CN(C(=O)c1ccco1)C2)c1ccco1 (stereo partly specified),-8.008%
19,O=S(=O)(NC1=NCN(CCc2cccs2)CN1)c1ccc(F)cc1,4.244%
20,O=C(NS(=O)(=O)Cc1ccc(F)cc1)C1CCc2ccccc21 (stereo unspecified),9.1%
21,COc1ncc(-c2ccc(NC(C)=O)cc2)c(OC)n1,97.6%
22,CCCn1cc(C(=O)NCCc2ccncc2)c(C)n1,-13.4%
